Assay outcomes as filed in PubChem BioAssay.
The sample as a whole holds a higher share of hits than the screen did.
CHX counter: counter-screen hit for Shiga toxin inhibitors, cycloheximide; max response, %; cell reporter, cycloheximide protein synthesis inhibition counterscreen; 300,000 tested, 12% active; in the data active = max response mostly above about 13%, no sharp cut-off; inactive = mostly below about 14%; note: read at 38.3 µM for the half of the compounds with a filed dose; 0% is about no effect
LmPK inh: inhibitors of Leishmania mexicana pyruvate kinase | Q27686 | purified LmPK, Kinase-Glo ATP luminescence, 1 h | Potency, µM (highest dose often 57.5 µM), for inactives: at the top dose activity change, negative = inhibition, most hits filed as inhibitors | 290,000 tested, 0.37% active; note: potency is the fitted concentration of half-maximal effect; % is set by controls: 0 for no effect and ±100 for the full control effect
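In 50 mM imidazole pH 7.2 with 7 mM MgCl2, LmPK (0.1 nM) turned over PEP (0.5 mM) and ADP (0.1 mM) for 1 h at room temperature. Luciferase read-out of ATP.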
Giardia FBPA inh: Giardia lamblia aldolase inhibition; A8B2U2; purified Giardia FBPA; Potency, µM (doses to about 59.6 µM), without a hit: at the highest dose activity, negative = inhibition, actives largely listed as inhibitors; 290,000 tested, 0.71% active; AID 2451; note: potency is the fitted concentration of half-maximal effect; % is set by controls: 0 for no effect and ±100 for the full control effect; nearly all actives have a fitted effect of over 55% in size
Target sequence (A8B2U2 whole entry, looked up): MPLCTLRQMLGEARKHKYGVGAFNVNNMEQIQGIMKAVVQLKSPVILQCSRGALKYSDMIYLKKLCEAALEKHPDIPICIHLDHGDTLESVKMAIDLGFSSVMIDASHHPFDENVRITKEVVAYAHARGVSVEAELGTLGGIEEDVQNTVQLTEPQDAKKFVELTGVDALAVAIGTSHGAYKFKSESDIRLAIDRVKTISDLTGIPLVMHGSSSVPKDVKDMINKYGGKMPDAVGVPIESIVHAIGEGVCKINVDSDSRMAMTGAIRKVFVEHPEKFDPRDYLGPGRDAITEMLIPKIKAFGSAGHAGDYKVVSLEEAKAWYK
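Giardia FBPA (40 nM reagent) was preincubated 10 min at RT with compound (up to 57.5 uM final), then substrate plus GAPDH/TPI/NAD/arsenate coupling system with diaphorase/resazurin was added; resorufin fluorescence (525/598 nm) was read after 20 min.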
Shiga inhibitor: inhibitors of Shiga toxin in Vero cells; AID 2315; Vero cells, Shiga toxin protein synthesis inhibition reporter; 290,000 tested, 9.2% active; inhibition, % at 38.7 µM; in the data active = inhibition mostly above about 28%, no sharp cut-off; inactive = mostly below about 43%; note: 0% is about no effect
Sm TGR inh: S. mansoni TGR enzyme inhibition; Q962Y6; purified TGR, DTNB reduction, TNB absorbance 405 nm; Potency, µM (titrated, usually from 114 µM), without a hit: at the top dose activity change, negative = inhibition, most hits filed as inhibitors; 360,000 tested, 3% active; AID 485364; note: potency is the fitted concentration of half-maximal effect; % is set by controls: 0 for no effect and ±100 for the full control effect; nearly all actives have a fitted effect of over 60% in size
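TGR 20 nM + NADPH 100 uM (dispensed conc.), cpd preinc 15 min RT; start with NADPH (500 uM addition) then DTNB (15 mM addition). Kinetic TNB absorbance, 405 nm filter. Four-parameter Hill fit across titration.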
TbPYK inhibitor: blocks Trypanosoma brucei pyruvate kinase; Q57TT1; TbPYK enzyme, Kinase-Glo Plus ATP luminescence, 45 min; Potency, µM (highest dose often 76.8 µM), for inactives: at the top dose activity, negative = inhibition, hits mostly inhibitors; 410,000 tested, 0.12% active; AID 624173; note: potency is the fitted concentration of half-maximal effect; % is set by controls: 0 for no effect and ±100 for the full control effect; nearly all actives have a fitted effect of over 50% in size
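Glycolytic pyruvate kinase of T. brucei was incubated with substrate, test compound and 130 uM ADP for 45 minutes at room temperature. Luminescent Kinase-Glo Plus signal was measured after 10 minutes.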
The depositor's hits bear a star; i = inactive; ? = inconclusive; · = no result given; [ ] = remark or other dose. Unless noted, calls come from the whole dose curve; as a rule, active = well fitted curve in the direction sought with a large enough effect; inconclusive = small, poorly fitted or top-dose-only effect, or another doubt; inactive = no such curve, though single readings can be large; an effect the other way counts as inactive or inconclusive.

SMILES	CHX counter	LmPK inh	Giardia FBPA inh	Shiga inhibitor	Sm TGR inh	TbPYK inhibitor
CCc1cccc(C)c1Nc1nn2c(=O)c3ccccc3nc2s1	·	·	·	·	6%	-19%
C/C(=N\Nc1nc2c(s1)CCCC2)c1ccccc1	43*	0%	-19%	143*	?	-12%
COc1ccccc1CNC(=O)c1ccc(CS(=O)(=O)c2ccccc2OC)o1	-3	1%	3%	-7	?	-9%
S=C(NCCc1ccc(Cl)cc1)NC1CCCC1	44*	3%	-3%	71*	17%	-3%
O=C(OCc1ccccc1Cl)c1ccc(-c2nnn(Cc3ccc(F)cc3)n2)cc1	·	·	·	·	1%	0%
O=[N+]([O-])c1ccc2c(c1)S(=O)(=O)C=C2	-9	·	-4%	-15	·	·
Cc1cc(Nc2ccccc2)n(-c2ccccc2)n1	-3	5%	8%	-11	3%	1%
CS(=O)(=O)N(Cc1ccccc1)c1ccc(C(=O)Nc2ccc(C(N)=O)cc2)cc1	1	2%	0%	-8	-60%	-1%
Cc1ccc(C)c(NC(=O)c2nc(Cl)ccc2Cl)c1	26*	-10%	5%	36	-4%	-2%
CCOC(=O)c1sc(NC(=O)Nc2ccc(Cl)cc2)nc1C	43*	-2%	1%	72*	-10%	-8%
COc1ccc(C(=O)NCCSC2CCCCC2)cc1	42*	3%	-4%	80*	-17%	-4%
Cc1cc(=O)n2cn[nH]c2n1	·	·	·	·	·	0%
CN(C)c1ccc(NC(=O)c2sc(SCC(=O)Nc3nccs3)nc2N)cc1	33*	3%	-11%	109*	-7%	-13%
Cc1cc(Cl)ccc1NC(=O)CSc1nnc(Cc2cccs2)n1Cc1ccco1	-3	7%	5%	-2	20µM*	-4%
COC(=O)c1ccc(/C=C2\SC(=S)N(CCCC(=O)NCCCN3CCOCC3)C2=O)cc1	-5	-11%	·	-9	-12%	-5%
CCN1CCOC(=O)C1CC(=O)Nc1ccc(C)c(Cl)c1 (stereo unspecified)	·	·	·	·	11µM*	4%
COC(=O)c1ccc(OC)c(CN2C(=O)N(c3ccc(C(C)=O)cc3)S(=O)(=O)c3ccccc32)c1	·	·	·	·	?	1%
NC(=O)c1nsc(C(=O)N(CC(=O)NC2CCCCC2)Cc2ccc(F)cc2)c1N	53*	0%	5%	116*	2%	-2%
O=C(Nc1ccc(NC(=O)c2ccc(Cl)cc2Cl)cc1)c1ccc2c(c1)OCO2	-1	1%	3%	10	2%	-3%
O=C(NCCc1ccccc1)c1ccc(Cn2c(SCc3ccccc3)nc3cccnc32)cc1	·	·	·	·	0%	-4%
Cc1nc2cnc(N3CCN(C)CC3)nc2n(-c2ccccc2)c1=O	·	·	5%	·	·	·
Cc1ccc(S(=O)(=O)NCCOC(=O)Nc2sc(=S)n(C)c2C)cc1	-3	5%	-10%	-5	11µM*	0%
Cc1ccc(C)c(NC(=O)c2cc(S(=O)(=O)N3CCCc4ccccc43)ccc2F)c1	·	·	·	·	13%	-6%
Cc1cc(C)nc(/N=C(\N)N2CCCCCC2)n1	-3	0%	2%	15	2%	-6%
Cc1nc(SCC(=O)Nc2cccc(C(=O)O)c2)n[nH]1	-2	-2%	-2%	-6	-4%	-11%
SMILES	CHX counter	LmPK inh	Giardia FBPA inh	Shiga inhibitor	Sm TGR inh	TbPYK inhibitor
CC(C)(C)c1ccc(C(=O)NNC(=O)c2ccccc2Br)cc1	31*	-2%	-2%	31	5%	29%
COc1ccc(CN(C)Cc2c(O)ccc3ccccc23)cc1	9	9%	-3%	3	3.2µM*	2%
CCC(CO)Nc1ncnc2c1cnn2-c1ccc(OC)cc1 (stereo unspecified)	37*	-5%	-1%	53*	-13%	-1%
CCOc1ccccc1NC(=O)CSc1nnc(-c2ccccc2Cl)n1Cc1ccco1	5	8%	-1%	-17	50µM*	-8%
O=C(NCc1ccc2c(c1)OCO2)c1ccc(Cl)nc1	1	7%	4%	0	10%	1%
O=[N+]([O-])c1ccc(COc2cccc(CN3CCOCC3)c2)cc1	·	·	·	·	·	0%
O=c1oc2cc(O)ccc2c2ccccc12	-2	-2%	-11%	-16	1%	2%
CC(=O)c1ccc(OCc2cc(C(=O)N(C)C3CCOC3)no2)cc1 (stereo unspecified)	3	-6%	·	-8	-3%	-1%
CCCn1c(C)nc2c(NCC(C)(C)CN(C)C)nc(C)nc21	·	·	2%	·	·	·
CCOc1ccc(Nc2oc(-c3ccc(Cl)cc3)nc2C#N)cc1	9.8*	-2%	0%	34	5%	0%
S=C(Nc1ccc2c(c1)OCO2)N1CCN(Cc2ccco2)CC1	20*	-2%	-2%	28*	-9%	1%
Cc1cccc(Nc2nc(-c3ccc(O)c(O)c3)cs2)n1	42*	?	8%	85*	?	-13%
COc1cc(-c2ccccc2)nc(N)n1	87*	-9%	4%	77*	-2%	3%
CCn1c(=O)c2cc(C(=O)N(CCCOC(C)C)Cc3ccco3)sc2c2ccccc21	·	·	·	·	-9%	1%
COc1ccc(C)cc1NC(=O)c1nnn(Cc2cccc(Br)c2)c1N	·	·	·	·	7%	8%
O=[N+]([O-])c1ccccc1N/N=C/c1ccccc1	35*	-8%	1%	62*	-2%	-12%
O=C(/C=C/c1ccco1)NC(=S)Nc1ccccn1	56*	1%	?	109*	8.9µM*	0%
CN(C)/C=N/c1c(C#N)cnn1-c1ccc(F)c(Cl)c1	15	·	0%	32	·	·
COc1ccc(C(=O)/C=C/C(=O)N(CC(=O)NC2CCCCC2)Cc2ccccc2)c(O)c1	2	4%	6%	-4	1.4µM*	-13%
O=C(CSc1nc2ccsc2c(=O)n1Cc1ccc(C(=O)O)cc1)NCc1ccco1	-5	8%	8%	-15	?	-2%
c1ccc(C2=Nc3ccccc3SC2c2nc3ccccc3[nH]2)cc1 (stereo unspecified)	36*	0%	?	87*	-2%	·
COc1cccc(NC(=O)CN(CCc2ccccc2)S(=O)(=O)c2ccc(Cl)cc2)c1	·	·	·	·	1%	-9%
CCOc1ccc2nc(-c3ccccc3)[nH]c2c1	35*	?	-2%	71*	8%	-1%
CCOc1ccccc1N1CCN(S(=O)(=O)c2cc(C)ccc2OC)CC1	51*	0%	-4%	64*	-2%	0%
COC(=O)CN1CCN(C(c2ccccc2)c2ccccc2)CC1	-2	-1%	5%	-15	45µM*	-18%
CN(Cc1ccccc1)C(=O)c1ncn(C)c1C(=O)N(C)Cc1ccccc1	·	·	·	·	20µM*	-9%
O=C1CCCC2=C1C(c1ccc(O)c(O)c1)Nc1ccc3ncccc3c12 (stereo unspecified)	14	?	?	33*	20µM*	?
CCc1ccc(OC(C)C(=O)Nc2c(C(=O)c3ccccc3)oc3ccccc23)cc1 (stereo unspecified)	·	·	·	·	7%	-13%
Cn1cc(-c2csc(C(O)(c3ccccc3)C(F)(F)F)n2)cn1 (stereo unspecified)	·	·	·	·	·	-12%
